Screening results as filed in PubChem BioAssay.
GLP1R inv ag = qHTS of GLP-1 Receptor Inverse Agonists (Inhibition Mode) | Potency, µM (top dose mostly 38.3 µM), inactives show top-dose activity change, negative = inhibition, actives largely listed as inhibitors | AID 624417, 2012 | HEK293 GLP-1R CRE-luciferase, luminescence, 24 h; GLP-1R form is constitutively active | Glucagon-like peptide 1 receptor (Homo sapiens), P43220 | 410,000 tested, 1.6% active; note: % is set by controls: 0 for no effect and ±100 for the full control effect; nearly all actives have a fitted effect of over 55% in size
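Inverse agonists were sought by their lowering of basal cAMP reporter luciferase output in HEK293 cells stably carrying constitutively active human GLP-1R, after 24 h compound treatment.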
GLP-1R agonist = qHTS of GLP-1 Receptor Agonists. Potency, µM (titrated, usually from 45.6 µM), for inactives: at the top dose activation, usual class: activators. HEK293 GLP-1R CRE-luciferase, luminescence, 4-6 h; cells express a hypersensitive GLP-1R form. AID 624172, 2012. 380,000 tested, 0.007% active. Glucagon-like peptide 1 receptor (Homo sapiens), P43220; note: % of control where 0% means no effect
PTHR1 agonist = qHTS for PTHR1 Agonists: Primary Screen; Parathyroid hormone/parathyroid hormone-related peptide receptor (Homo sapiens), Q03431; HEK293 GP2 PTHR1 cells, GloSensor cAMP luminescence, 1 h; Potency, µM (highest dose often 115 µM), without a hit: at the top dose activation, most hits filed as activators; 410,000 tested, 0.075% active; AID 743266, 2014; note: nearly all actives have a fitted effect of over 55% in size
Target sequence (Q03431 whole entry, looked up): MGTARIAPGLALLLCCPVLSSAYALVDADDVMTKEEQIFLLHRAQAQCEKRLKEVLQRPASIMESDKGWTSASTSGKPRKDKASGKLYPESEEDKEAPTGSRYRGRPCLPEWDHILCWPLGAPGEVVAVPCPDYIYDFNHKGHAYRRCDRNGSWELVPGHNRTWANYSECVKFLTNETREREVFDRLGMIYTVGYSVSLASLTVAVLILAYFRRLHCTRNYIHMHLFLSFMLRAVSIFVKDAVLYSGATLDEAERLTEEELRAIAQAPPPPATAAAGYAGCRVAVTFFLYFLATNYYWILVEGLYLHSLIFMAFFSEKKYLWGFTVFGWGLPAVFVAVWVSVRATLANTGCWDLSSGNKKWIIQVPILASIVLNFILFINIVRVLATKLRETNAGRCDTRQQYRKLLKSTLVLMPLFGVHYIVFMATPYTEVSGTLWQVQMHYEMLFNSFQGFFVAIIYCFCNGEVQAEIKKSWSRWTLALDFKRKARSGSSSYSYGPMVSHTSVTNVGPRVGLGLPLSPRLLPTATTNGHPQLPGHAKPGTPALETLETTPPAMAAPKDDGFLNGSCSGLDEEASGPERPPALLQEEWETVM
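HEK-293-derived GP2 cells expressing PTHR1 and a GloSensor cAMP reporter, 3,000/well, plated overnight, given luciferin plus IBMX (each 0.5 mM as added) for 1 h at 37 °C, then compound for 1 h at 37 °C. Luminescence was read after 15 min at room temperature.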
GLP1R cytotox = qHTS of GLP-1 Receptor Inverse Agonists: Cytotox Screen; Potency, µM (doses to about 38.3 µM), inactives show top-dose activity change, negative = inhibition, hits mostly inhibitors; HEK293 cAMP-luciferase reporter cells, luminescence, 24 h; 410,000 tested, 0.13% active; AID 624418, 2012;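 note: loss of luciferase light is scored as toxicity; % is set by controls: 0 for no effect and ±100 for the full control effect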
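Quantitative HTS format, 1536 wells, 200 cells/uL seeded. Compounds: 23 nL, 24 h, 37 °C. Detection: luciferase reagent, luminescence at 12 min RT; decreased signal taken as cytotoxic.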
RGS4 inh = Inhibitors of Regulator of G Protein Signaling (RGS) 4: qHTS. Regulator of G-protein signaling 4 (Homo sapiens), P49798. Transcreener GDP fluorescence polarization, RGS4-accelerated GTP hydrolysis. Potency, µM (top dose mostly 114 µM), inactives show at the top dose activity change, negative = inhibition, most hits filed as inhibitors. 390,000 tested, 0.039% active. AID 504845, 2011; note: % is set by controls: 0 for no effect and ±100 for the full control effect; nearly all actives have a fitted effect of over 75% in size
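MLSMR compounds (23 nl, pin-transferred) preincubated 10 min at room temperature with a 500nM (2x) first reagent, then RGS4 at 900nM (2x) plus Transcreener GDP mix added; fluorescence polarization (620/688 nm) read before and after 90 min at 30 °C.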
Starred values were filed as active, the others as inactive; i = inactive; u = inconclusive; x = no result given; [ ] = remark or other dose. An excerpt weighted towards active compounds, which were near 1.7% of everything screened. Calls come from the whole dose curve; as a rule, active = well fitted curve in the direction sought with a large enough effect; inconclusive = small, poorly fitted or top-dose-only effect, or another doubt; inactive = no such curve, though single readings can be large; an effect the other way counts as inactive or inconclusive. Potency is the fitted concentration of half-maximal effect.

SMILES | GLP1R inv ag | GLP-1R agonist | PTHR1 agonist | GLP1R cytotox | RGS4 inh
O=S(=O)(NC(=NCc1ccccc1)c1ccccc1)c1ccc(Br)cc1 | u | 5% | i | 10% | 11%
Cc1ccc(NC(=O)CC2OC(=O)c3ccccc32)cc1S(=O)(=O)N1CCOCC1 (stereo not given) | 23% | 2% | i | -15% | 17%
Cc1cccc(S(=O)(=O)c2cn(Cc3ccccc3)c3cc(N4CCCCC4)c(F)cc3c2=O)c1 | -2% | x | i | -13% | -2%
C[C@H](CO)N1C[C@H](C)[C@@H](CN(C)S(C)(=O)=O)Oc2ccc(NS(=O)(=O)c3cn(C)cn3)cc2C1=O | 4% | 2% | i | 1% | 13%
Cc1ccc(Cn2ccsc2=NC(=O)CCl)cc1 | 10µM* | 20% | -67% | -40% | -15%
COc1ccc(C(=O)Nc2ccc(OCC(F)(F)C(F)F)c(C(F)(F)F)c2)cc1OC | 4µM* | 2% | -92% | -24% | -27%
COc1cc(NC(=O)c2ccccc2)c(OC)cc1NC(=O)CN1CCCCC1 | 5µM* | u | -1% | -5% | 34%
CC(C)Cc1nn2c(=O)cc(COC(=O)c3ccc(NC(=O)CCc4ccccc4)cc3)nc2s1 | 16% | x | i | 8% | 2%
CCOC(=O)C1=C(CNCCc2ccc(Cl)cc2)NC(=O)NC1c1cccc([N+](=O)[O-])c1 (stereo not given) | 10µM* | 11% | -11% | -7% | -23%
Cn1c(CCN2CCCC2)nc2cc(NS(=O)(=O)c3ccc(Cl)cc3)ccc21 | 43% | 10% | -3% | -16% | -14%
Cn1c(/C=C/c2ccccc2)nc2ccccc21 | 4.5µM* | 2% | -94% | -16% | 13%
COc1ccc(N2CCN(C(=O)c3cc(-c4ccc(F)cc4)[nH]c3C)CC2)cc1 | 10µM* | 7% | -30% | -8% | 8%
Cc1ccc(-n2cc(-c3ccccc3)c3c(N4CCOCC4)ncnc32)cc1 | 3.5µM* | 7% | -11% | -17% | 6%
Cc1csc(=O)n1CC(=O)OCC(=O)Nc1ccccc1C(C)C | -1% | 3% | -12% | 2% | -11%
CC(C)c1ccc(CN2CCN(C(=O)CCl)CC2)cc1 | 5.6µM* | -5% | -36% | u | -6%[56.9 µM]
COc1ccc2c(Cl)c(-c3nnc(SCC(=O)c4ccccc4)n3C)sc2c1 | 11µM* | -2% | -3%[57.5 µM] | -25% | u
CCc1ccc(NC(=O)c2ccc(F)c(S(=O)(=O)NCC3COc4ccccc4O3)c2)cc1 (stereo not given) | 5µM* | -7% | -47% | u | -1%
C/C(=N\NC(=O)C1CC1)c1ccc(Cl)c(Cl)c1 | 1% | 19% | -10%[57.5 µM] | 12% | 5%
c1ccc(COc2cccc(-c3cc4nc(NCc5cccs5)ccn4n3)c2)cc1 | 4.5µM* | 16% | -71% | -14% | x
CCC(C)n1c(SCc2ccc(C(C)(C)C)cc2)nc2ccsc2c1=O (stereo not given) | 1% | x | -2% | 20% | 21%
O=C1[C@@H]2Cc3c([nH]c4ccccc34)C(c3ccccc3)N2C(=O)CN1C1CCN(Cc2ccccc2)CC1 (stereo not given in full) | 2.2µM* | 0% | -8% | u | -31%
C=CC[C@H](CC(=O)N(CCO)Cc1ccccc1)C(=O)N[C@@H](COC(=O)[C@@H](CC=C)Cc1ccc(F)cc1)Cc1c[nH]c2ccccc12 | u | -1% | -7% | u | -9%
C=CCc1cc(Cl)ccc1OCCOCCN(C)C | 7.1µM* | -2% | i | 1% | -23%
COc1ccc(NC(=O)C(NC(=O)Cc2cccs2)c2ccc(OC)cc2)cc1 (stereo not given) | 2% | x | -1% | -8% | -20%
Cc1ccc2nc(N3CCN(CCO)CC3)nc(-c3ccccc3)c2c1 | 6.3µM* | 21% | i | 68% | -3%
SMILES | GLP1R inv ag | GLP-1R agonist | PTHR1 agonist | GLP1R cytotox | RGS4 inh
Cc1cc(C)c(OCCCNCc2ccccc2)c(Br)c1 | u | -3% | 8% | u | 11%
Cc1noc(C)c1CCC(=O)NC1CCCN(Cc2ccc(CC(C)C)cc2)C1 (stereo not given) | 10µM* | -4% | -31% | -17% | 4%
C=CCOC(=O)C1=C[C@@H](c2ccc(C(F)(F)F)cc2)[C@H](CCCO)[C@@H](OCC)O1 | 6.3µM* | 13% | -2% | -67% | -1%
COc1cccc(NC(=O)CCC(=O)N2Cc3ccccc3Oc3ncccc32)c1 | -17% | x | i | 0% | -6%
Cc1cccc(CN(Nc2ccccc2)c2ccccc2)n1 | 10µM* | -4% | -3% | -6% | x
Cc1ccc2c(c1)C(=O)C(=O)N2Cc1ccc(C(F)(F)F)cc1 | -20% | -7% | -16% | 1% | u
CC1(C)C([N+](=O)[O-])C(c2ccc(Cl)cc2)NC(c2ccc(Cl)cc2)C1[N+](=O)[O-] (stereo not given) | 10µM* | -5% | -16% | 38% | 1%
CCCCCc1ccc(OCCC[n+]2ccccc2)c(CCCCC)c1 | 7.9µM* | 1% | -33% | u | -3%
Cc1ccc(NC(=O)CN(C)C(=O)c2ccc(NS(=O)(=O)c3cccc([N+](=O)[O-])c3)cc2)cc1 | 11% | -1% | -13% | -10% | -7%
Cc1ccc(-n2cccn2)c(CN2CCCC(C(=O)c3sccc3C)C2)c1 (stereo not given) | u | 4% | i | 11µM* | -3%
C[C@H]1CN([C@@H](C)CO)C(=O)c2cccc(NC(=O)Nc3ccc(C(F)(F)F)cc3)c2O[C@H]1CN(C)C | 10µM* | -4% | 20% | 18% | -4%
COc1cccc(NC(=O)C(Sc2nnc(Nc3ccccc3C)s2)c2ccccc2)c1 (stereo not given) | 10µM* | -10% | i | u | -22%
CCOC(=O)c1sc(NC(=O)Cn2nnc3sc4c(c3c2=O)CCCC4)nc1C | 3% | -7% | -25%[57.5 µM] | 1% | -27%
CCc1ccc(NC(=O)Cn2nc3c4ccccc4n(Cc4ccccc4)cc-3c2=O)cc1 | 11% | x | i | 14% | 3%
COc1cccc(CNC(=O)C(Cc2ccccc2)NS(=O)(=O)c2ccc3c(c2)CCN3C(C)=O)c1 (stereo not given) | 13% | x | i | 0% | -1%
Cc1ccc(-c2csc(Nc3ccccn3)n2)cc1 | u | -2% | -90% | -2% | -19%
Cc1cc(S(=O)(=O)Nc2ccc(-c3ccc(N4CCCCCC4)nn3)cc2)c(C)cc1Cl | 7.9µM* | x | i | -23% | -7%
